High-throughput results (PubChem)
HCMV inh: qHTS Assay for inhibitors of the human cytomegalovirus (HCMV). 410,000 compounds, 4.5% hits. HFF cells, HCMV-luciferase reporter, 72 h; active compounds read low. activity change, negative = inhibition, % at 57.5 µM. AID 1259415, 2018; in the data active means activity change below about -60%; inconclusive means no clear call, values can overlap the other calls; inactive means above about -39%
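After 16 h attachment at 37C, HFF cells received test compound and HCMV-luciferase (1 PFU/cell); reporter luminescence read 72 h later, data normalized against buffer-only and known inhibitor Salinomycin.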
Marburg entry inh: qHTS for inhibitors of binding or entry into cells for Marburg Virus. 300,000 compounds, 1.8% hits. Potency, µM (series often up to 37.8 µM), most hits filed as inhibitors. Marburg virus pseudotyped entry inhibition, cell reporter; calls by dose curve; tested in HEK293 cells
Lassa entry inh: qHTS for Inhibitors of binding or entry into cells for Lassa Virus | Lassa virus pseudotype entry inhibition, cell reporter | Potency, µM (series often up to 37.9 µM), hits mostly inhibitors | 300,000 compounds, 1.2% hits; calls by dose curve; tested in HEK293 cells; further: nearly all actives have a fitted effect of over 50% in size
FMDV antiviral: High Throughput Screening for Foot and Mouth Disease Virus Antivirals. 410,000 compounds, 1.2% hits. FMDV antiviral cell-based qHTS. AID 1159524, 2015. Potency, µM (highest dose often 57.9 µM), usual class: inhibitors; calls by dose curve; tested in HEK293T cells; further: read-out not given here; nearly all actives have a fitted effect of over 45% in size
Vaccinia mCherry: qHTS for Stage-Specific Inhibitors of Vaccinia Orthopoxvirus: mCherry Reporter Primary qHTS; Vaccinia virus mCherry reporter infection, fluorescence; Potency, µM (titrated, usually from 36.5 µM), hits mostly inhibitors; 310,000 compounds, 0.63% hits; calls by dose curve; tested in A549 cells; further: nearly all actives have a fitted effect of over 35% in size
VACV Venus inh: qHTS for Stage-Specific Inhibitors of Vaccinia Orthopoxvirus: Venus Reporter Primary qHTS. Vaccinia virus Venus reporter expression, fluorescence. Potency, µM (titrated, usually from 36.5 µM), usual class: inhibitors. 330,000 compounds, 0.46% hits. AID 720580, 2013; calls by dose curve; tested in A549 cells; further: nearly all actives have a fitted effect of over 30% in size
A number is an active result; i = inactive; ? = inconclusive; nt = no result shown; [ ] = remark or other dose. In the library only some 6.5% were active in any assay of this set; here they are far more common.

SMILES	HCMV inh	Marburg entry inh	Lassa entry inh	FMDV antiviral	Vaccinia mCherry	VACV Venus inh
COc1ccc(-c2csc(NC(=O)c3cccc(N4C(=O)CCC4=O)c3)n2)cc1OC	i	?	i	i	i	i
CCOC(=O)c1ccc(N2C(=O)c3[nH]nc(-c4ccc(C)cc4)c3C2c2cccs2)cc1 (stereo not drawn)	?	?	?	?	i	i
Cc1c(C(=O)Nc2ccccc2)cnn1-c1ccccc1	i	?	?	i	i	i
CCN(CC)C(=O)CSc1nc2cc3c(cc2c(=O)n1Cc1ccc(C(=O)NCCc2ccc(OC)c(OC)c2)cc1)OCO3	-83.4	nt	i	i	i	i
NC(=S)N/N=C1\CCOc2ccc(Cl)cc21	-104	nt	nt	i	nt	nt
COc1ccc(S(N)(=O)=O)cc1C(=O)OCC(=O)N1c2ccccc2NC(=O)C1(C)C	i	i	i	i	i	i
CCn1c(-c2nonc2N)nc2c(C#CC(C)(C)O)nc(OC(CN)c3ccccc3)cc21 (stereo not drawn)	nt	nt	8.9µM	nt	nt	nt
COc1ccc(Cc2nnc(N/N=C/c3ccc(Br)cc3)[nH]c2=O)cc1OC	i	nt	nt	i	i[7.34 µM]	i[7.34 µM]
Cc1ccc(NC(=S)NNc2ncc(C(F)(F)F)cc2Cl)cc1	i	?	?	?	?	?
CCSc1nc(-c2ccccc2)c2cc(Cl)ccc2n1	i	i	i	i	i	i
Cc1ccc(S(=O)(=O)N(C)C)cc1NC(=S)NC(=O)C12CC3CC(CC(C3)C1)C2	-63.1	?	i	?	i	i
O=C(N/N=C/c1ccc(O)cc1)Nc1cccc2nsnc12	i	?	?	i	10µM	?
Cc1ccc2nc3c(c(C(=O)OCC(=O)NC4CCS(=O)(=O)C4)c2c1)CCCC3 (stereo not drawn)	i	i	i	i	i	i
CC[C@H](CO)Oc1cc(NCc2cccc(N)c2)c2ncn(C(C)C)c2c1	i	nt	nt	i	i	i
Cc1c(C)c2ccc(OCC(=O)N[C@@H](Cc3ccccc3)C(=O)O)cc2oc1=O	-77	nt	nt	i	i	i
CC[C@@H](C)[C@@H](C(=O)N1CCN(C(=O)OC(C)(C)C)CC1)n1cc(CCCCNC(=O)OC(C)(C)C)nn1	i	nt	nt	12.6µM	i	i
CN(C)c1ccc(/C=C/c2cnnc3ccccc23)cc1	nt	nt	nt	nt	i	i
Cn1c(/C=C/c2ccc([N+](=O)[O-])o2)nc2ccccc2c1=O	nt	?	2.8µM	25µM	4.5µM	?
CCCN(CC1CC1)c1nc(N)c2c(N)nc(OC)cc2c1C#N	i	?	i	?	11µM	?
CC[C@@]1(C)Cc2c(sc3c2c(=O)n(C)c2nnc(SCc4ccccc4)n32)CO1	nt	i	nt	nt	nt	nt
COc1ccccc1N1CCN(c2ncnc3c2cnn3-c2ccc(C)cc2)CC1	?	nt	?	?	i	i
COc1ccc(NC(=O)c2cc(-c3ccccn3)nc3ccccc23)cc1S(=O)(=O)N(C)C	i	15.8µM	?	?	i	i
COc1ccc(Cl)c2sc(N(CCN(C)C)C(=O)CCS(=O)(=O)c3ccc(C)cc3)nc12	i	i	i	i	i	i
CC1=NC(=O)C(C#N)C=C1c1ccncc1 (stereo not drawn)	nt	i	nt	nt	nt	nt
CSc1ccc2c(c1)C(N1CCN(C)CC1)Cc1ccc(F)cc1S2 (stereo not drawn)	i	nt	nt	i	nt	nt
SMILES	HCMV inh	Marburg entry inh	Lassa entry inh	FMDV antiviral	Vaccinia mCherry	VACV Venus inh
Cc1ccc(S(=O)(=O)Nc2ccc3nc(N)sc3c2)cc1	-88.8	i	i	i	nt	nt
CCOc1ccc2[nH]c(=O)c(CN(CCN3CCCC3)C(=S)Nc3ccccc3OCC)cc2c1	-64	nt	nt	i	nt	nt
CCOC(=O)c1c(NC(=S)N2CCOCC2)sc2c1CCN(C(=O)OCC)C2	-109	?	i	?	?	i
CCOC(=O)c1c2c(n(Cc3ccccc3)c1C)C(=O)C(=O)c1ccccc1-2	i	5.6µM	?	20µM	?	4.5µM
Cc1ccc(OCC(O)CN2CCOCC2)c(C)c1 (stereo not drawn)	i	nt	nt	i	nt	nt
O=C1/C(=C\c2cc([N+](=O)[O-])ccc2O)SC(=S)N1Cc1ccc(Cl)cc1	-76.8	nt	nt	?	nt	nt
COc1ccc(-c2csc(C(C)(O)c3ccc(F)c(F)c3)n2)cc1 (stereo not drawn)	-63	nt	nt	i	i	?
Cc1ccc(Oc2cc([N+](=O)[O-])cc3c2C(=O)Nc2ccccc2O3)cc1	-78.0	?	?	?	?	i
O=C1OCCC=C1C(O)CCc1ccccc1 (stereo not drawn)	nt	i	nt	nt	nt	nt
COc1ccc(CNC(=O)Cc2nn(C)c(=O)c3ccccc23)cc1	?	?	i	16µM	nt	?
Cn1c(CN2CCCC2)nc2cc(NC(=O)COc3ccccc3)ccc21	i	i	?	i	nt	i
CCOc1ccc(NC(=S)NC(=O)/C=C/c2ccc(C)cc2)c([N+](=O)[O-])c1	?	?	?	i	i	i
C=CCn1c(SCC(=O)c2cccs2)nc2sc(C)cc2c1=O	i	i	?	31.6µM	i	i
COc1ccc(-c2nc3cnc(Nc4ccc(F)c(Cl)c4)cc3n2C)cc1OC	i	nt	nt	nt	nt	nt
CC(=O)c1ccc(NC(=O)C(Cc2ccccc2)n2cccc2)cc1 (stereo not drawn)	i	nt	nt	i	i	i
COc1ccc(C2CCCN2C(=O)Nc2ccc(Cl)cc2)cc1OC (stereo not drawn)	-72	nt	nt	i	i	i
Cc1cccc2cc(-c3nc4ccc(C(=O)O)cc4[nH]3)c(=O)oc12	nt	?	?	7.94µM	i	i
O=C(NC1CC1)c1[nH]c(C(F)(F)F)nc1-c1ccccc1	i	nt	nt	i	i	i
O=C(/C=C/c1ccco1)Nc1ccccn1	i	?	?	i	i	i
O=C(OCc1ccccc1)N(CCCCN(CCCNCc1ccccc1)C(=O)OCc1ccccc1)CCCNCc1ccccc1	-97	?	?	?	?	?
CCOC(=O)C1CCN(C(=O)CSc2nc3ncccc3[nH]2)CC1	i	nt	nt	i	nt	nt
CCOc1ccccc1NC(=O)CN(c1ccc(C)cc1)S(=O)(=O)c1c(C)noc1C	i	?	?	?	i	?
CC1CCCC(NC(=O)C2COc3ccccc3O2)C1C (stereo not drawn)	i	i	i	i	i	i
CCCCOc1ccc(NC(=O)CN2CCN(C(=O)OCC)CC2)cc1	i	i	3.55µM	i	i	i
CC(C)=CCc1cc([C@@H]2COc3c(ccc4c3C=CC(C)(C)O4)C2)c(O)cc1O	-106	nt	nt	?	?	?
CC1(C)Cc2c(ccc3ccccc23)/C(=C/C(=O)N2CCCCC2)N1	i	11µM	i	?	nt	i
CCc1ccc2[nH]c(=O)c(CN(CCCN3CCOCC3)C(=O)Nc3ccc(Cl)cc3)cc2c1	i	?	?	i	?	i
CN(C)c1nc2n(c(=O)n1)[C@H](C#N)CS2	nt	i	nt	nt	nt	nt
